# PubChem BioAssay (EPA / NIEHS)
# Where “and” joins values, the source holds several entries; their conditions need not be identical. Equal entries are not always repeated. Records with an inconclusive call do not appear. Calls of active or inactive are those of the source. The calls were made as follows: active = hit-call score of the fitted dose curve at least 0.9, where 1 is the maximum; inconclusive = response in the unintended direction; inactive = score below 0.9.
# Tests used:
# [1] = target: rat Glutamate, NMDA Agonist Site (GluNMDA), Grin1 (gene 24408) (UniProt P35439); assay: NVS_LGIC_rGluNMDA_Agonist: NovaScreen (NVS) Ligand-Gated Ion Channel Assay for rat Glutamate, NMDA Agonist Site (GluNMDA) (AID 2283327)
# Outline: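 Rat forebrain membranes, radioligand binding in the agonist-site protocol; 1 h after dosing; filter-based scintillation counting. Single-concentration duplicate screen at 25 uM, then concentration-response up to 50 uM for actives; gain-of-signal vs DMSO.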
# [2] = target: human Peripheral-type Benzodiazepine Receptor (PBR), TSPO (gene 706) (UniProt P30536); assay: NVS_MP_hPBR: NovaScreen (NVS) Membrane Protein Assay for human Peripheral-type Benzodiazepine Receptor (PBR) (AID 2283331);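 also: hits reduce radioligand binding relative to DMSO baseline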
# Chain of human Peripheral-type Benzodiazepine Receptor (PBR), TSPO (gene 706) (P30536 whole entry, looked up): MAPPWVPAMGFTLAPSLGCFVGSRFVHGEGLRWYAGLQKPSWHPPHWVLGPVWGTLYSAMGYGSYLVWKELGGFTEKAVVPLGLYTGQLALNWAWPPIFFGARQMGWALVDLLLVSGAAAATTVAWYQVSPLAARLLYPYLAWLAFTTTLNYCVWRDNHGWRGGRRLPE
# Outline: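 Scintillation counts of filter-bound radioligand served as read-out after 1 h chemical dosing of human colonic membrane preparations. Activity was scored as signal loss against DMSO; initial duplicates at 25 uM, confirmatory concentration series afterward.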
# [3] = target: rat Peripheral-type Benzodiazepine Receptor (PBR), Tspo (gene 24230) (UniProt P16257); assay: NVS_MP_rPBR: NovaScreen (NVS) Membrane Protein Assay for rat Peripheral-type Benzodiazepine Receptor (PBR) (AID 2283335)
# Chain of rat Peripheral-type Benzodiazepine Receptor (PBR), Tspo (gene 24230) (P16257 whole entry, looked up): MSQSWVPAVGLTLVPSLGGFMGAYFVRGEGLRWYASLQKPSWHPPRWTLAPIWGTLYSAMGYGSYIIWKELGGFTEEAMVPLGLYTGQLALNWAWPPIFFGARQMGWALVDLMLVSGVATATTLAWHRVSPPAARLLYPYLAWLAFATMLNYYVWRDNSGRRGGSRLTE
# Outline: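 Radioligand displacement, rat kidney membrane prep, 1 h exposure, filter-based scintillation read; DMSO baseline, loss-of-signal scored. Primary screen at 25 uM in duplicate, actives followed up in concentration series.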
# [4] = target: rat Gamma-Aminobutyric Acid Type A Receptor, Non-Selective (GABAR-NonSelective), Gabra1 (gene 29705) (UniProt P62813); assay: NVS_LGIC_rGABAR_NonSelective: NovaScreen (NVS) Ligand-Gated Ion Channel Assay for rat Gamma-Aminobutyric Acid Type A Receptor, Non-Selective (GABAR-NonSelective) (AID 2283326)
# Chain of rat Gamma-Aminobutyric Acid Type A Receptor, Non-Selective (GABAR-NonSelective), Gabra1 (gene 29705) (P62813 whole entry, looked up): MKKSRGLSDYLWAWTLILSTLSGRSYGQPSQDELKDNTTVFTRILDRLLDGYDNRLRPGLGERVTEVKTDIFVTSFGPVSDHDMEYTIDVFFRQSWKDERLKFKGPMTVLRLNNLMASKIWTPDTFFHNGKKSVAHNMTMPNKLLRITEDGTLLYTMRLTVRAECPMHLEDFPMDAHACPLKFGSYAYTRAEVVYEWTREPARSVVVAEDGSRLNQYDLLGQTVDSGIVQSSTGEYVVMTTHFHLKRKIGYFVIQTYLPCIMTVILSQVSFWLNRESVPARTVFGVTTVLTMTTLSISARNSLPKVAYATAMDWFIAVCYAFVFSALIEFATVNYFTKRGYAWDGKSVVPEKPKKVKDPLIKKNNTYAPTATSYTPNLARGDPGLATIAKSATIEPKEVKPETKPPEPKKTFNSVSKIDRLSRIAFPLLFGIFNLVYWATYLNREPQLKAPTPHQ
# Outline: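 Radioligand displacement on rat whole-brain extract, 1 h, filter scintillation readout; signal loss fitted versus DMSO. Primary screen in duplicate at 25 uM; hits (e.g. ≥30% inhibition) retested in concentration-response up to 50 uM.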
# [5] = test system: guinea pig Histamine Receptor (H2), gene 100729734; assay: NVS_GPCR_gH2: NovaScreen (NVS) G Protein-Coupled Receptor Assay for guinea pig Histamine Receptor (H2) (AID 2283342)
# Outline: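 Radioligand displacement on guinea pig striatal membranes, 1 h after dosing, filter-based scintillation counting; loss of signal versus DMSO. Single-point screen at 25 uM in duplicate, then concentration-response up to 50 uM.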
# [6] = target: bovine Gamma-Aminobutyric Acid Type A Receptor BDZ, alpha 1 site (GABARa1), GABRA1 (gene 780973) (UniProt P08219); assay: NVS_LGIC_bGABARa1: NovaScreen (NVS) Ligand-Gated Ion Channel Assay for bovine Gamma-Aminobutyric Acid Type A Receptor BDZ, alpha 1 site (GABARa1) (AID 2283321)
# Chain of bovine Gamma-Aminobutyric Acid Type A Receptor BDZ, alpha 1 site (GABARa1), GABRA1 (gene 780973) (P08219 whole entry, looked up): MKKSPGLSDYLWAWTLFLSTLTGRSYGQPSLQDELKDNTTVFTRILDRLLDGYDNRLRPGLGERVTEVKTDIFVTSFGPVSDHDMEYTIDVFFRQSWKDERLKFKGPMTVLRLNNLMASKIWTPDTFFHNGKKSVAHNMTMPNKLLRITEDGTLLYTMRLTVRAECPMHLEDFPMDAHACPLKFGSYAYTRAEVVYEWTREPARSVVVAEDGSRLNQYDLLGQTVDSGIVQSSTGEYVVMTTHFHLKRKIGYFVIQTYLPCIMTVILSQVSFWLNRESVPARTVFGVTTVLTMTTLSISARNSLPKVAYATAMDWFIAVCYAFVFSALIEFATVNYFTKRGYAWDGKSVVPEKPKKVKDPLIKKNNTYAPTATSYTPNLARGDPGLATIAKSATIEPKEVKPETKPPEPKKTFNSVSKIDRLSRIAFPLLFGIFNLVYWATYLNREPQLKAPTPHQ
# Outline: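 Radioligand competition binding on bovine cortical membranes, 0.75 h, filter-based scintillation counting. Primary single concentration 25 uM in duplicate; actives rerun in concentration-response to 50 uM max. Loss of signal fitted versus DMSO.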
# [7] = target: rat Thyrotropin Releasing Hormone Receptor (TRH), Trhr (gene 25570) (UniProt Q01717); assay: NVS_GPCR_rTRH: NovaScreen (NVS) G Protein-Coupled Receptor Assay for rat Thyrotropin Releasing Hormone Receptor (TRH) (AID 2283329);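 also: hit means lower bound tracer signal versus DMSO baseline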
# Chain of rat Thyrotropin Releasing Hormone Receptor (TRH), Trhr (gene 25570) (Q01717 whole entry, looked up): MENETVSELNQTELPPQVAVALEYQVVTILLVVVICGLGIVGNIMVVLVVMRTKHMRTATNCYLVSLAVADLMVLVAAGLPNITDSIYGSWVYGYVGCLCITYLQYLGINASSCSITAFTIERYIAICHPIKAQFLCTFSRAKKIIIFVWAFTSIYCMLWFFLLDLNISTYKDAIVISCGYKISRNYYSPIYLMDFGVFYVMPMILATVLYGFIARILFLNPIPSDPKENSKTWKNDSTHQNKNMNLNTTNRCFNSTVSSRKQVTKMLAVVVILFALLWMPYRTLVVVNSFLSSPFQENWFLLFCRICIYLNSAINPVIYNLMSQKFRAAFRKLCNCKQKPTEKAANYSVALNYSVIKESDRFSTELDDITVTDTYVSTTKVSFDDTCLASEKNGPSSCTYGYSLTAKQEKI
# Outline: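 Test compounds are screened at 25 uM in duplicate against radioligand binding in rat forebrain membranes, with active pairs followed up over a concentration range. Detection uses filter-based radiodetection after a 4 h exposure.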
# [8] = target: bovine Gamma-Aminobutyric Acid Type A Receptor BDZ, alpha 5 site (GABARa5), GABRA5 (gene 523515) (UniProt Q08E50); assay: NVS_LGIC_bGABARa5: NovaScreen (NVS) Ligand-Gated Ion Channel Assay for bovine Gamma-Aminobutyric Acid Type A Receptor BDZ, alpha 5 site (GABARa5) (AID 2283323)
# Chain of bovine Gamma-Aminobutyric Acid Type A Receptor BDZ, alpha 5 site (GABARa5), GABRA5 (gene 523515) (Q08E50 whole entry, looked up): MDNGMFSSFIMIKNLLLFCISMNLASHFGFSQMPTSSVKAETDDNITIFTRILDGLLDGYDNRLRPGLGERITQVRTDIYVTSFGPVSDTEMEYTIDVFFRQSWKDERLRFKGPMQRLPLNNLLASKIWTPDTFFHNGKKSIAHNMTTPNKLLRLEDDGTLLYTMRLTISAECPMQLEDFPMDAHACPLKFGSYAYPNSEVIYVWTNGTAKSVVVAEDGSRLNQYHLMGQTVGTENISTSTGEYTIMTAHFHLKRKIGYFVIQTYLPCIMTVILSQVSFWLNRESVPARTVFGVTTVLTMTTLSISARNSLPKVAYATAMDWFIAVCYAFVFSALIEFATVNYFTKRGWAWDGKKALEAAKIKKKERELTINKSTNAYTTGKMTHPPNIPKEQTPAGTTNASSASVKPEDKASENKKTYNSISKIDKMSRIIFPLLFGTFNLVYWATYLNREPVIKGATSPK
# Outline: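 Radioligand competitive displacement binding on bovine hippocampal membranes, read 1 hr after dosing by filter-based scintillation counting. Primary screen at 25 uM in duplicate; actives (e.g. ≥30% inhibition) then run in concentration-response up to 50 uM.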
# [9] = target: bovine Gamma-Aminobutyric Acid Type A Receptor Agonist (GABAR Agonist), GABRA1 (gene 780973) (UniProt P08219); assay: NVS_LGIC_bGABAR_Agonist: NovaScreen (NVS) Ligand-Gated Ion Channel Assay for bovine Gamma-Aminobutyric Acid Type A Receptor Agonist (GABAR Agonist) (AID 2283338)
# Chain of bovine Gamma-Aminobutyric Acid Type A Receptor Agonist (GABAR Agonist), GABRA1 (gene 780973) (P08219 whole entry, looked up): as the sequence (P08219 whole entry, looked up) above
# Outline: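 Radioligand binding to bovine cerebellar membranes in agonist format, read by filter-based scintillation counting after 1 h. Primary screen in duplicate at 25 uM, with actives followed in concentration series. Gain of signal versus DMSO.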
# [10] = target: rat Glycine Receptor, Strychnine-sensitive (GlyRStrySens), Glra1 (gene 25674) (UniProt P07727); assay: NVS_LGIC_rGlyRStrySens: NovaScreen (NVS) Ligand-Gated Ion Channel Assay for rat Glycine Receptor, Strychnine-sensitive (GlyRStrySens) (AID 2283341)
# Chain of rat Glycine Receptor, Strychnine-sensitive (GlyRStrySens), Glra1 (gene 25674) (P07727 whole entry, looked up): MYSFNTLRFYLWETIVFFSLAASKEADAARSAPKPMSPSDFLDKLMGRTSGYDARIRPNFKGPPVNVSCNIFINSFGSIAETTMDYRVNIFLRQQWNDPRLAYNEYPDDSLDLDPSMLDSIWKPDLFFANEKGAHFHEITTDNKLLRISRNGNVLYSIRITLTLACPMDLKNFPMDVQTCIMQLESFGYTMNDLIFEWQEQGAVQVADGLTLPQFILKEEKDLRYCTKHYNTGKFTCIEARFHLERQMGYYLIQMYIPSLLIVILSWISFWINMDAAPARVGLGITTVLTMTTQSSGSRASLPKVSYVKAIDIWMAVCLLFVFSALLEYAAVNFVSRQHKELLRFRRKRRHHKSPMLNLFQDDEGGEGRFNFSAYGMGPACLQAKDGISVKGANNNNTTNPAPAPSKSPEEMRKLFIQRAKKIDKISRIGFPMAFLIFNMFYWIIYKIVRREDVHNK
# Outline: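 Radioligand displacement on rat spinal cord membranes, 1 hr, filter scintillation read-out. Single-concentration duplicate screen at 25 uM; chemicals meeting threshold (e.g., 30% inhibition) rerun in concentration-response up to 50 uM. Loss of binding fitted versus DMSO.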
# [11] = target: human Androgen Receptor (AR), AR (gene 367) (UniProt P10275); assay: NVS_NR_hAR: NovaScreen (NVS) Nuclear Receptor Binding Assay for human Androgen Receptor (AR) (AID 2283332)
# Chain of human Androgen Receptor (AR), AR (gene 367) (P10275 whole entry, looked up): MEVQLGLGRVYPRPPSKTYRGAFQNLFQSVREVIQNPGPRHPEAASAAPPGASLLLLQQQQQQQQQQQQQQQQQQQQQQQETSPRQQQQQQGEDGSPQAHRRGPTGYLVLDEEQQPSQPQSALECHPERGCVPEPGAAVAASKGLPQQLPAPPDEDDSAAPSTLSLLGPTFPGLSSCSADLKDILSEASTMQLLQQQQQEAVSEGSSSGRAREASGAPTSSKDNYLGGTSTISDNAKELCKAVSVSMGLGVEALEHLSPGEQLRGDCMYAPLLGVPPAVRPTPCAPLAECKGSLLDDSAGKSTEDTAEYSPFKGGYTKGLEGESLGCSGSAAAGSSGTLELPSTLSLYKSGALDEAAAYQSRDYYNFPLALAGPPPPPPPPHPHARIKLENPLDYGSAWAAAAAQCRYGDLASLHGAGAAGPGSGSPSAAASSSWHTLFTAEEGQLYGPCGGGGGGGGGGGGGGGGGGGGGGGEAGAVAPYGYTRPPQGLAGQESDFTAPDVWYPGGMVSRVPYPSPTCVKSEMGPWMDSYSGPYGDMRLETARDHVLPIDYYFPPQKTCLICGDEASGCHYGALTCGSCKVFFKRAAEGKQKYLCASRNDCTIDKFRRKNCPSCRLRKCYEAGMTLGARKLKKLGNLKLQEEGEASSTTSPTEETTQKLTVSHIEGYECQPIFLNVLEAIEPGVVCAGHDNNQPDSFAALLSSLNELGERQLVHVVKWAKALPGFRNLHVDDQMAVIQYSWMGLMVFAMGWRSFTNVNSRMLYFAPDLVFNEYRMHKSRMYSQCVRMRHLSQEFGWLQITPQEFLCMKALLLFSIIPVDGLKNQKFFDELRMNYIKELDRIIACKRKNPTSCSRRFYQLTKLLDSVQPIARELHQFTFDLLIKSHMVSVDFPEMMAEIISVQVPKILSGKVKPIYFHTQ
# Outline: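 Radioligand competitive binding, scintillation read-out, in cell-free extract from LnCAP, measured 20 h after dosing. Screened first in duplicate at 25 uM, then concentration series for actives; activity fitted against DMSO.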
# [12] = target: Small conductance calcium-activated potassium channel protein 1 (Rattus norvegicus) (UniProt P70606); assay: NVS_IC_rKCaCh: NovaScreen (NVS) Ion Channel Assay for rat Potassium Channel, Ca2+ Act., VI (KCaCh) (AID 2283336)
# Chain of Small conductance calcium-activated potassium channel protein 1 (Rattus norvegicus) (P70606 whole entry, looked up): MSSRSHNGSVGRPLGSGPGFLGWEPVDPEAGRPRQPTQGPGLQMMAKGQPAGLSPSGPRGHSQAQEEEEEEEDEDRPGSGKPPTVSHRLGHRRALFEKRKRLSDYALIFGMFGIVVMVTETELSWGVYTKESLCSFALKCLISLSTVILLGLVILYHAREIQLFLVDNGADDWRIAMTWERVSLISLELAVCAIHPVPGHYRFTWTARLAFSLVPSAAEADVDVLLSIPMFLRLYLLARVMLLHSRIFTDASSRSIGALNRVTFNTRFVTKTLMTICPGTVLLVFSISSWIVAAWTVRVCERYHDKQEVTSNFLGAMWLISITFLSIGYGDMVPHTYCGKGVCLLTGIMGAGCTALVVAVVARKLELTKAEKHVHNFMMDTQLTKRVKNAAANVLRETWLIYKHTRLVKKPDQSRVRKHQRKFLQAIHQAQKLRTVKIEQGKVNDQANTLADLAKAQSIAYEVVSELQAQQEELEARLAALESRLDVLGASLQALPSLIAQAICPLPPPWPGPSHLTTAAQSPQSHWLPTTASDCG
# Outline: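 Radioligand binding to rat forebrain membranes, cell-free, read 1 hour after dosing by filter-based scintillation counting. Compounds first run in duplicate at 25 uM, actives then in concentration series; loss of signal vs DMSO indicates displacement.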
# [13] = target: Voltage-gated inwardly rectifying potassium channel KCNH2 (Homo sapiens) (UniProt Q12809); assay: NVS_IC_hKhERGCh: NovaScreen (NVS) Ion Channel Assay for human Potassium Channel ERG (KhERGCh) (AID 2283333)
# Outline: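 Cell-free radioligand competition binding on hERG protein extracted from CHO cells, read by filter-based scintillation counting 0.75 h after dosing. Primary screen at 25 uM in duplicate, actives followed in concentration series. Signal loss fitted versus DMSO.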
structure (smiles),measurement,setting,value
CCCCC(CC)COC(=O)c1ccccc1C(=O)OCC(CC)CCCC (stereo unspecified),outcome,[1],inactive
same,AC50,[2],8.75 µM (active)
same,AC50,[3],15.6 µM (active)
CN(C)C(=S)SSC(=S)N(C)C,outcome,[4],inactive
same,AC50,[3],11 µM (active)
same,outcome,[5],inactive
CCOC(=O)C(Cl)Cc1cc(-n2nc(C)n(C(F)F)c2=O)c(F)cc1Cl (stereo unspecified),outcome,[6],inactive
same,outcome,[4],inactive
same,AC50,[2],25 µM (active)
same,AC50,[3],16.1 µM (active)
CC(C)Oc1cc(-n2nc(C(C)(C)C)oc2=O)c(Cl)cc1Cl,outcome,[7],inactive
CCCCOC(=O)c1ccccc1C(=O)OCCCC,AC50,[8],32.5 µM (active) and 19.3 µM (active)
same,AC50,[2],22.1 µM (active) [middle of 5 runs]
same,AC50,[3],13.4 µM (active) and 15.5 µM (active)
same,outcome,[9],inactive
CC1COC(Cn2cncn2)(c2ccc(Oc3ccc(Cl)cc3)cc2Cl)O1 (stereo unspecified),outcome,[2],inactive
same,outcome,[3],inactive
same,outcome,[5],inactive
Cc1c(F)c(F)c(COC(=O)C2C(/C=C(\Cl)C(F)(F)F)C2(C)C)c(F)c1F (stereo unspecified),outcome,[10],inactive
CCCCNC(=O)OCC#CI,AC50,[2],38.2 µM (active) and 41.3 µM (active)
same,AC50,[3],12.8 µM (active) and 10.7 µM (active)
same,outcome,[9],inactive
same,outcome,[5],inactive
COP(N)(=O)SC (stereo unspecified),outcome,[2],inactive
CNC(=O)ON=CC(C)(C)SC,outcome,[2],inactive
CCOC(=O)CC(SP(=S)(OC)OC)C(=O)OCC (stereo unspecified),AC50,[2],2.17 µM (active)
same,AC50,[11],25 µM (active)
same,AC50,[3],10.5 µM (active)
CON(C)C(=O)Nc1ccc(Cl)c(Cl)c1,AC50,[2],11.9 µM (active) [middle of 4 runs]
same,AC50,[3],4.62 µM (active) [middle of 4 runs]
same,outcome,[12],inactive
CCOP(=S)(OCC)SCn1c(=O)oc2cc(Cl)ccc21,AC50,[2],2.65 µM (active)
same,AC50,[3],4.01 µM (active)
same,outcome,[5],inactive
COC(=O)c1ccccc1C(=O)OC,outcome,[2],inactive
same,outcome,[5],inactive
CC1=C(C(=O)Nc2ccccc2)SCCO1,AC50,[2],20.5 µM (active)
same,AC50,[3],12.3 µM (active)
CCNc1nc(Cl)nc(NCC)n1,AC50,[2],46.2 µM (active)
same,outcome,[3],inactive
CC(Oc1ccc(Cl)cc1Cl)C(=O)O (stereo unspecified),outcome,[10],inactive
O=C(O)COc1nc(Cl)c(Cl)cc1Cl,outcome,[2],inactive
same,AC50,[3],14.6 µM (active)
COC(=O)N(OC)c1ccccc1COc1ccn(-c2ccc(Cl)cc2)n1,AC50,[2],0.105 µM (active)
same,AC50,[3],0.26 µM (active)
CCCCNC(=O)n1c(NC(=O)OC)nc2ccccc21,outcome,[10],inactive
O=C(Nc1ccccc1)Nc1ccnc(Cl)c1,outcome,[2],inactive
same,AC50,[11],5.13 µM (active)
same,AC50,[13],9.2 µM (active)
same,AC50,[3],15.6 µM (active)
same,outcome,[10],inactive
